From the OligoGym collection come the findings set out here.
Also: reference of the scale not given here.

In the experiment the target is ENO2. In words: pooled miR-30 sensor sort-seq; sequence = guide strand. As to conditions: shRNA.
For TGATGTATCGGGAAGGATCAGT, the sensor-assay potency score (higher = more potent) was -0.0535.
With TTGGATTTGTTCTCAGTCCCAT the figure was 0.271; with TATAGAGATCCACCTCCACTGT, -0.931; with TAGTCCCTGACAAAGTCCTGGT, -0.652.
TTGAGCAGCAGACAGTTGCAGG returned a sensor-assay potency score (higher = more potent) of -0.936.
As for TTGGCTGTGAACTTGGACCAGG, the sensor-assay potency score (higher = more potent) is -0.413.
TTTGCCTAAGTAACGCTGTTTG: the sensor-assay potency score (higher = more potent) is -1.32.
For TTGAGTGTATGGTAGACCTCTG the value was -0.0986; for TTGGATGGCTTCAGTGACCGAG, 0.159.
With TTGTCCTTGATGACTCCCTTGA the figure was -0.328; with TATTTGTCCTTGATGACTCCCT, 0.308; with TTTGTCTCCATCCCTCAGCTCC, -0.755.
For TAGAGATCCACCTCCACTGTGG, the sensor-assay potency score (higher = more potent) worked out at 0.0832.
Sequence TTCCTCAATTCTCATGAGCTGG displayed a sensor-assay potency score (higher = more potent) of -0.892.
For TATGGTAGACCTCTGCACCTAG the value was 0.499; for TTCAGTGACCGAGCCGATCTGG, -0.433.
Sequence TTTTGGGTTGGTCACTGTCAGG had a sensor-assay potency score (higher = more potent) of -1.77.
TTCTCTTGCTCCACCACAGAGA yielded a sensor-assay potency score (higher = more potent) of -1.02.
With TACATTGGCTGTGAACTTGGAC, the sensor-assay potency score (higher = more potent) stood at 0.428.
With ATTGGTGGCATCCTTGCCGTAT the figure was -0.654; with TTTCTCTTGCTCCACCACAGAG, -1.22; with TAGACCTCTGCACCTAGTCGCA, -1.03.
Consider TCTAACACCTCAGCACACCAAC, for which the sensor-assay potency score (higher = more potent) was -0.842.
As for TTGATGACTCCCTTGAGTGTAT, the sensor-assay potency score (higher = more potent) was -0.705.
